Source: PubChem BioAssay (EPA / NIEHS)
Inconclusive results are not listed. The source made the active and inactive calls. The calls were made as follows, unless noted: active = hit-call score of the fitted dose curve at least 0.9, where 1 is the maximum; inactive = score below 0.9.

system: not listed separately; assay: ATG_TGFb_CIS: Attagene CIS-FACTORIAL HepG2 Assay for human Transforming Growth Factor (TGF) (AID 2282967); details: HepG2 Attagene CIS TGFb reporter, mRNA transcription; actives raise or lower the signal
Summary of the method: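 Cells were dosed for 24 hours, after which total RNA was reverse-transcribed and reporter sequences amplified, labeled and sized by capillary electrophoresis. Activity was fitted in both directions against DMSO.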

Compound	outcome
CC1(C)S[C@@H]2[C@H](NC(=O)[C@H](N)c3ccccc3)C(=O)N2[C@H]1C(=O)O	inactive
CCC(C)(CCC(C)C)C(=O)O (stereo unspecified)	inactive
Cc1cc(C)c(S(=O)(=O)O)cc1N=Nc1cc(S(=O)(=O)O)c2ccccc2c1O	inactive
CCCc1c(OCCCCc2nn[nH]n2)ccc(C(C)=O)c1O	inactive
Clc1ccccn1	inactive
c1cc(N(CC2CO2)CC2CO2)ccc1Cc1ccc(N(CC2CO2)CC2CO2)cc1 (stereo unspecified)	inactive
CCCCCCOC(=O)CCCCCCCC(=O)OCCCCCC	inactive
CC1=NN(c2cc(Cl)c(S(=O)(=O)O)cc2Cl)C(=O)C1N=Nc1ccc(S(=O)(=O)O)cc1 (stereo unspecified)	inactive
O=C(O)Cc1c[nH]c2ccccc12	inactive
CCCCCCCCCCC1CO1 (stereo unspecified)	inactive
NCc1ccccc1	inactive
O=[N+]([O-])c1ccc2nc[nH]c2c1	inactive
CCCCn1cc[n+](C)c1	inactive
CC(C)CC(=O)O	inactive
C[Si](C)(C)O[Si](C)(C)O[Si](C)(C)C	inactive
Cc1cc(O)cc(C)c1Cl	inactive
CC(C)n1c(/C=C/[C@@H](O)C[C@@H](O)CC(=O)O)c(-c2ccc(F)cc2)c2ccccc21	inactive
CC1=C(CC=O)C(C)(C)CCC1	inactive
CC(O)(P(=O)(O)O)P(=O)(O)O	inactive
Cc1cccnc1	inactive

Compound	outcome
Cc1ccccc1S(N)(=O)=O	inactive
C=C(C)C(=O)OCC1CCCO1 (stereo unspecified)	inactive
OCCOCCOCCOCCOCCO	inactive
C1=CCC=C1	inactive
CC(C)CC(=O)CC(C)CC(C)C (stereo unspecified)	inactive
CCCOCCC	inactive
CN(C)CCC(c1ccc(Cl)cc1)c1ccccn1 (stereo unspecified)	inactive
CN(C)CCCN1c2ccccc2CCc2ccc(Cl)cc21	inactive
CC/C=C\CC1=C(C)CCC1=O	inactive
C[C@H]1C[C@H]2[C@@H]3CCC4=CC(=O)C=C[C@]4(C)[C@@]3(F)[C@@H](O)C[C@]2(C)[C@@]1(O)C(=O)CO	inactive
COC(OC)C(C)c1ccccc1 (stereo unspecified)	inactive
F[B-](F)(F)F	inactive
COCCCN	inactive
CC1=CCCC(C)(C)C12CCC(C)O2 (stereo unspecified)	inactive
CC(=O)c1nccs1	inactive
COc1ccccc1OCC(O)CO (stereo unspecified)	inactive
OCCN(CCO)c1cccc(Cl)c1	inactive
O=C(O)c1nc(Cl)c(Cl)c(Cl)c1Cl	inactive
CC=CC(=O)O	inactive

system: not listed separately; assay: ATG_VDRE_CIS: Attagene CIS-FACTORIAL HepG2 Assay for human Vitamin D Receptor Element (VDRE) (AID 2282968); details: HepG2 VDRE cis-reporter transcription, actives raise or lower the signal
Summary of the method: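 Steps: transfect HepG2 with multiple reporter transcription units; dose chemicals 24 h; isolate RNA; RT-PCR; label with 6-FAM primer extension; HpaI digest; capillary electrophoresis. Curves fitted both directions against DMSO.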

Compound	outcome	AC50
Cc1cc(C)c(S(=O)(=O)O)cc1N=Nc1cc(S(=O)(=O)O)c2ccccc2c1O	inactive	
CCCc1c(OCCCCc2nn[nH]n2)ccc(C(C)=O)c1O	inactive	
Clc1ccccn1	inactive	
c1cc(N(CC2CO2)CC2CO2)ccc1Cc1ccc(N(CC2CO2)CC2CO2)cc1 (stereo unspecified)		3.66 µM (active)
CCCCCCCCCCC1CO1 (stereo unspecified)	inactive	
CC(C)CC(=O)O	inactive	
C[Si](C)(C)O[Si](C)(C)O[Si](C)(C)C	inactive	
Cc1ccccc1S(N)(=O)=O		26.5 µM (active)
C=C(C)C(=O)OCC1CCCO1 (stereo unspecified)	inactive	
OCCOCCOCCOCCOCCO	inactive	
C1=CCC=C1	inactive	
CCCOCCC	inactive	
COC(OC)C(C)c1ccccc1 (stereo unspecified)	inactive	
F[B-](F)(F)F	inactive	
COCCCN	inactive	
CC(=O)c1nccs1	inactive	
O=C(O)c1nc(Cl)c(Cl)c(Cl)c1Cl	inactive	

biological target: Nuclear receptor subfamily 1 group I member 3 (Homo sapiens) (UniProt Q14994); assay: ATG_CAR_TRANS: Attagene TRANS-FACTORIAL HepG2 Assay for human Constitutive Androstane Receptor (CAR) (AID 2282969; active = hit-call score of the fitted dose curve at least 0.9, where 1 is the maximum;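 also: activators raise reporter mRNA above DMSO so AC50 marks induction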); details: HepG2 Attagene TRANS-FACTORIAL CAR reporter
Summary of the method: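 Steps: transient transfection of HepG2 with multiple GAL4-UAS reporter units; 24 h compound incubation; RNA isolation, RT-PCR, 6-FAM primer extension, HpaI digest; capillary electrophoresis. Gain-of-signal relative to DMSO negative control.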

Sequence of Nuclear receptor subfamily 1 group I member 3 (Homo sapiens) (Q14994 whole entry, looked up, the tested form may be a part): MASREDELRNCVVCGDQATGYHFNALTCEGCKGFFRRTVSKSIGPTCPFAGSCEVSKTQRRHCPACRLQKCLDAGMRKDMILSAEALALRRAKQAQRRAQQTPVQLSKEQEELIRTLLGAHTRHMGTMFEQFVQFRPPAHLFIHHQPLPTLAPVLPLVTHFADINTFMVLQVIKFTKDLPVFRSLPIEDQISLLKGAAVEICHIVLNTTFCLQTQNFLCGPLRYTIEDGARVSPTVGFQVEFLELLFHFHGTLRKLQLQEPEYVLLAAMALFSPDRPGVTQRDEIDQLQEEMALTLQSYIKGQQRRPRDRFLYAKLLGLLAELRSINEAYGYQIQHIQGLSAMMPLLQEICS

Compound	outcome
Cc1cc(C)c(S(=O)(=O)O)cc1N=Nc1cc(S(=O)(=O)O)c2ccccc2c1O	inactive
CCCCCCOC(=O)CCCCCCCC(=O)OCCCCCC	inactive
O=C(O)Cc1c[nH]c2ccccc12	inactive
NCc1ccccc1	inactive
CC(C)CC(=O)O	inactive
Cc1cccnc1	inactive
Cc1ccccc1S(N)(=O)=O	inactive
C=C(C)C(=O)OCC1CCCO1 (stereo unspecified)	inactive
CC(C)CC(=O)CC(C)CC(C)C (stereo unspecified)	inactive
CCCOCCC	inactive
CC/C=C\CC1=C(C)CCC1=O	inactive
COCCCN	inactive
CC(=O)c1nccs1	inactive
OCCN(CCO)c1cccc(Cl)c1	inactive

biological target: Estrogen receptor (Homo sapiens) (UniProt P03372); assay: ATG_ERa_TRANS: Attagene TRANS-FACTORIAL HepG2 Assay for human Estrogen Receptor alpha (ERa) (AID 2282970; active = hit-call score of the fitted dose curve at least 0.9, where 1 is the maximum); details: HepG2 Attagene TRANS ERa GAL4 reporter, mRNA
Summary of the method: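 Gal4-fusion ERa transactivation, measured as reporter transcript level in transiently transfected HepG2 cells. Exposure 24 h; RT-PCR plus capillary electrophoresis with fluorescence detection.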

Sequence of Estrogen receptor (Homo sapiens) (P03372 whole entry, looked up, the tested form may be a part): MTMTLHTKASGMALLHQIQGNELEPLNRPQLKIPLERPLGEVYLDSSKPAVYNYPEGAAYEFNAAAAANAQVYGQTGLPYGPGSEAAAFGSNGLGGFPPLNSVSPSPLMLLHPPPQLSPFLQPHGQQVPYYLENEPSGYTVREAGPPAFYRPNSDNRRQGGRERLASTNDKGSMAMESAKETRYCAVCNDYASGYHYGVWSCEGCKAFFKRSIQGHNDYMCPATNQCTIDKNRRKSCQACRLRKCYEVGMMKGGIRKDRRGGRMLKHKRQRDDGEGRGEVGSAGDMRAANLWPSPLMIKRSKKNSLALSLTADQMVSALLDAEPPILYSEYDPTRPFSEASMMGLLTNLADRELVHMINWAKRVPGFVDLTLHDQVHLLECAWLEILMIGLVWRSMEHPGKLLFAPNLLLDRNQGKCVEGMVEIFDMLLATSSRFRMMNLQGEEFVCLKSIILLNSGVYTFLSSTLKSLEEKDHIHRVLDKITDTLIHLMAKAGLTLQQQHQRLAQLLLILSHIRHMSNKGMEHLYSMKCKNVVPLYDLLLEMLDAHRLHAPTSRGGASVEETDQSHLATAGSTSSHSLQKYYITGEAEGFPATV

Compound	outcome	AC50
CCCc1c(OCCCCc2nn[nH]n2)ccc(C(C)=O)c1O	inactive	
O=[N+]([O-])c1ccc2nc[nH]c2c1	inactive	
CC(C)CC(=O)O	inactive	
COC(OC)C(C)c1ccccc1 (stereo unspecified)	inactive	
CC(=O)c1nccs1		39.3 µM (active)

biological target: Steroid hormone receptor ERR1 (Homo sapiens) (UniProt P11474); assay: ATG_ERRa_TRANS: Attagene TRANS-FACTORIAL HepG2 Assay for human Estrogen-Related Receptor alpha (ERRa) (AID 2282971; active = hit-call score of the fitted dose curve at least 0.9, where 1 is the maximum); details: HepG2 Attagene TRANS reporter, ERRa transactivation
Summary of the method: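 HepG2 cells transiently transfected with GAL4-UAS reporter units and chimeric NR-Gal4 constructs; after 24 hour compound incubation, reporter mRNA quantified by RT-PCR, fluorescent labelling and capillary electrophoresis, gain of signal versus DMSO.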

Sequence of Steroid hormone receptor ERR1 (Homo sapiens) (P11474 whole entry, looked up, the tested form may be a part): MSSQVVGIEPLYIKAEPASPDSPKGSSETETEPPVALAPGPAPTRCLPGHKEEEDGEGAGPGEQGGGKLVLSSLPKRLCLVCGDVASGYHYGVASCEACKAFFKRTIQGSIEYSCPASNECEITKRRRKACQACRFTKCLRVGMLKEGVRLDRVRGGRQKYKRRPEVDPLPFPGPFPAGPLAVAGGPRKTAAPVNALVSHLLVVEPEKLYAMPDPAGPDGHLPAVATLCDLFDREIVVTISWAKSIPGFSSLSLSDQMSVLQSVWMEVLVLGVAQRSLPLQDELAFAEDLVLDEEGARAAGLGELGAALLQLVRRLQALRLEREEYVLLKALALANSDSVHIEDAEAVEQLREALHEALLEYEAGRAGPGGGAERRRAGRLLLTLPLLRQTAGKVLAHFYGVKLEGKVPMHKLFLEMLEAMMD

Compound	outcome
CCC(C)(CCC(C)C)C(=O)O (stereo unspecified)	inactive
c1cc(N(CC2CO2)CC2CO2)ccc1Cc1ccc(N(CC2CO2)CC2CO2)cc1 (stereo unspecified)	inactive
O=C(O)Cc1c[nH]c2ccccc12	inactive
NCc1ccccc1	inactive
OCCOCCOCCOCCOCCO	inactive
CC=CC(=O)O	inactive

biological target: X-box-binding protein 1 (Homo sapiens) (UniProt P17861); assay: ATG_Xbp1_CIS: Attagene CIS-FACTORIAL HepG2 Assay for human X-box Binding Protein 1 (XBP1) (AID 2282972); details: HepG2 XBP1 cis-element reporter, Attagene multiplex; actives raise or lower the signal
Summary of the method: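 Changes in reporter transcript abundance, read by RT-PCR and capillary electrophoresis, reflect endogenous transcription factor activity. Transfected HepG2 cells received compound for 24 hours; DMSO defined baseline for bidirectional analysis.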

Sequence of X-box-binding protein 1 (Homo sapiens) (P17861 whole entry, looked up): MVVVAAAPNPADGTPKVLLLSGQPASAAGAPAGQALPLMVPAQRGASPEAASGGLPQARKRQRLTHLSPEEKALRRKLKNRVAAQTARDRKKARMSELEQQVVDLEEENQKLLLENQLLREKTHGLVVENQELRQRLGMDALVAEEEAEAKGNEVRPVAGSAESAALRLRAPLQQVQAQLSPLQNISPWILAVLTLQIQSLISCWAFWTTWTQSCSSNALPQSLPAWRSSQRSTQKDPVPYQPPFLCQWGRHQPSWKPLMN

Compound	outcome	AC50
CCC(C)(CCC(C)C)C(=O)O (stereo unspecified)	inactive	
Cc1cc(C)c(S(=O)(=O)O)cc1N=Nc1cc(S(=O)(=O)O)c2ccccc2c1O	inactive	
CCCc1c(OCCCCc2nn[nH]n2)ccc(C(C)=O)c1O	inactive	
Clc1ccccn1	inactive	
c1cc(N(CC2CO2)CC2CO2)ccc1Cc1ccc(N(CC2CO2)CC2CO2)cc1 (stereo unspecified)		6.26 µM (active)
CCCCCCOC(=O)CCCCCCCC(=O)OCCCCCC	inactive	
O=C(O)Cc1c[nH]c2ccccc12	inactive	
CCCCCCCCCCC1CO1 (stereo unspecified)	inactive	
O=[N+]([O-])c1ccc2nc[nH]c2c1	inactive	
CCCCn1cc[n+](C)c1	inactive	
C[Si](C)(C)O[Si](C)(C)O[Si](C)(C)C	inactive	
Cc1cc(O)cc(C)c1Cl	inactive	
CC(C)n1c(/C=C/[C@@H](O)C[C@@H](O)CC(=O)O)c(-c2ccc(F)cc2)c2ccccc21	inactive	
CC1=C(CC=O)C(C)(C)CCC1	inactive	
CC(O)(P(=O)(O)O)P(=O)(O)O	inactive	
Cc1ccccc1S(N)(=O)=O	inactive	
C=C(C)C(=O)OCC1CCCO1 (stereo unspecified)	inactive	
C1=CCC=C1	inactive	
CC(C)CC(=O)CC(C)CC(C)C (stereo unspecified)	inactive	
CCCOCCC	inactive	
CN(C)CCC(c1ccc(Cl)cc1)c1ccccn1 (stereo unspecified)	inactive	
CN(C)CCCN1c2ccccc2CCc2ccc(Cl)cc21	inactive	
F[B-](F)(F)F	inactive	
COCCCN	inactive	
CC1=CCCC(C)(C)C12CCC(C)O2 (stereo unspecified)	inactive	
CC(=O)c1nccs1	inactive	
COc1ccccc1OCC(O)CO (stereo unspecified)	inactive	
OCCN(CCO)c1cccc(Cl)c1	inactive	
O=C(O)c1nc(Cl)c(Cl)c(Cl)c1Cl	inactive	
CC=CC(=O)O	inactive	
